This is an account of results in PubChem BioAssay (Tox21).

The nature of assay [1]: qHTS assay to identify small molecule agonists of the sonic hedgehog signaling (Shh) pathway (AID 1259368).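 Further: NIH/3T3-derived 3T3Gli1-Luc cells carrying a stable Gli1-driven firefly luciferase reporter; series mostly up to about 92 µM; nearly all actives have a fitted effect of over 15% in size.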 An outline of the steps:
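Quantitative high-throughput format using a Gli1-driven firefly luciferase reporter line derived from NIH/3T3 cells. After a 24 hr compound treatment at 37 C and 5% CO2, luminescence reported Gli1 response element activity.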

Assay [2] is described as follows: qHTS assay to identify small molecule antagonists of the sonic hedgehog signaling (Shh) pathway (AID 1259369). Further: nearly all actives have a fitted effect of over 45% in size. Further: potency means the concentration at half of the fitted maximal effect. Put shortly: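 Stable Gli1-Luc reporter NIH/3T3 clone; quantitative HTS in stimulated mode with conditioned medium. Luminescence measured after 24hr compound treatment at 37 C.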
Assay [3] addresses Estrogen receptor beta (Homo sapiens) (UniProt Q92731). Briefly: qHTS assay to identify small molecule agonists of the estrogen receptor beta (ER-beta) signaling pathway (AID 1259377; active means well fitted activation curve with a large enough effect in the signal ratio in the repeat runs, not every such curve was filed as active; the % refers to the signal ratio). Put shortly: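 qHTS in ER-beta-UAS-bla HEK293T cells: 6 hr settling, then 16 hr compound at 37C, then LiveBLAzer substrate 2 h at RT before fluorescence reading.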
(In general: qHTS replaces the single test concentration by a dilution series.)

Assay [4] in a line: qHTS assay to identify small molecule agonists of the estrogen receptor beta (ER-beta) signaling pathway - cell viability counter screen (AID 1259380; active means well fitted curve in the direction sought with a large enough effect in the repeat runs; an effect the other way counts as inactive or inconclusive; further: nearly all actives have a fitted effect of over 30% in size; further: potency means the concentration at half of the fitted maximal effect). Put shortly: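 Steps: plate ER-beta-UAS-bla HEK293T cells, rest 6 hr; add compounds in DMSO; incubate 16 hr at 37C, 5% CO2; add FRET substrate 2 hr; add CellTiter-Glo, wait 30 min at room temperature; read luminescence.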
Assay [5] is described as follows: qHTS assay to identify small molecule antagonists of the estrogen receptor beta (ER-beta) signaling pathway - cell viability counter screen (AID 1259382; active means well fitted curve in the direction sought with a large enough effect in the repeat runs; an effect the other way counts as inactive or inconclusive;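 further: HEK293T cells carrying ER-beta-UAS-bla reporter stimulated with estradiol; series mostly up to about 92 µM; nearly all actives have a fitted effect of over 55% in size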). Put shortly:
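Viability is scored by CellTiter-Glo luminescence (30 min, room temperature) in ER-beta-UAS-bla HEK293T wells already read for reporter fluorescence. Compound exposure lasts 16 hr at 37C alongside 1nM 17-beta-estradiol in charcoal-stripped serum medium.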

The target in assay [6] is Estrogen receptor (Homo sapiens) (UniProt P03372). The assay can be described thus: qHTS assay to identify small molecule agonists of the estrogen receptor alpha (ER-alpha) signaling pathway in the presence of an antagonist (AID 1259383). Further: top concentration of the series differs between compounds; nearly all actives have a fitted effect of over 15% in size. Put shortly: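 Readout was ERE-driven luciferase luminescence in VM7Luc4E2 cells, which express full-length ER-alpha endogenously. Compounds were tested at 15 concentrations for 22hr alongside 10.0nM ICI-182,780 (final concentration).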
Sequence of Estrogen receptor (Homo sapiens) (P03372 whole entry, looked up): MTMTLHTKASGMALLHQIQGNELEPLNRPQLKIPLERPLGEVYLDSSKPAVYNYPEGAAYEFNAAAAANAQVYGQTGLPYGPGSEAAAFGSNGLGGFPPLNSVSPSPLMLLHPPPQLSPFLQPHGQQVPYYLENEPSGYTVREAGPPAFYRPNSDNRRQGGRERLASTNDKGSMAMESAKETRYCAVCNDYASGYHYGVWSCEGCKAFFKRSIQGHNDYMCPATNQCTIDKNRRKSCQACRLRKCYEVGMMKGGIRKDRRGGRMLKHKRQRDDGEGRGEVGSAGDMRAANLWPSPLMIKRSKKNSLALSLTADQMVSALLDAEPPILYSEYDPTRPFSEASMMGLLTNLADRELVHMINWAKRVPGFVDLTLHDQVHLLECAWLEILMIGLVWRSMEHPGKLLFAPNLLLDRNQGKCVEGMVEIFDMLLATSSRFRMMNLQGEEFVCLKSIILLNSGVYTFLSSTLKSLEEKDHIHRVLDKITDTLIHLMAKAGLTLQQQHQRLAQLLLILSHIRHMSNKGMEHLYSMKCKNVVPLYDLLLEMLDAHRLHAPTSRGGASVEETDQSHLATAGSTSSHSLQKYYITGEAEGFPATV

Assay [7] is described as follows: qHTS assay to identify small molecule agonists or antagonists of the thyroid stimulating hormone receptor (TSHR) signaling pathway - wild type cell line counter screen (AID 1259384). Put shortly:
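Counter screen in untransfected Hek293: compounds (15-point titration, triplicate) plus phosphodiesterase inhibitor Ro20-1724 added after 18 h plating; 30 min RT. Intracellular cAMP via competitive d2/cryptate immunoassay, 1 h incubation.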

Assay [8] can be described thus: qHTS assay to identify small molecule agonists of the androgen receptor (AR) signaling pathway in the presence of an antagonist - cell viability counter screen (AID 1259379; active means well fitted curve in the direction sought with a large enough effect in the repeat runs; an effect the other way counts as inactive or inconclusive; further: nearly all actives have a fitted effect of over 25% in size; further: potency means the concentration at half of the fitted maximal effect;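 on activity change, negative = cytotoxicity: MDA-kb2 human breast cancer cells carrying an MMTV luciferase reporter; series mostly up to about 92 µM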). An outline of the steps: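 Nilutamide-containing (3.0uM final) MDA-kb2 cultures, 3,000 cells/well, were treated with compounds across 15 concentrations. After 16 hr at 37C with no CO2, cell viability was determined by CellTiter-Fluor fluorescence in the luciferase assay wells.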

The target of assay [9] is Estrogen receptor beta (Homo sapiens) (UniProt Q92731). The assay can be described thus: qHTS assay to identify small molecule antagonists of the estrogen receptor beta (ER-beta) signaling pathway (AID 1259378; active means well fitted inhibition curve with a large enough effect in the signal ratio in the repeat runs, not every such curve was filed as active; the % refers to the signal ratio; further: potency means the concentration at half of the fitted maximal effect). An outline of the steps: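 Antagonist mode: compounds added to beta-lactamase reporter HEK293T ER-beta-UAS cells stimulated with E2 (1nM final), 16 hr at 37C. LiveBLAzer B/G FRET substrate, 2 hours room temperature, fluorescence read-out.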
Sequence of Estrogen receptor beta (Homo sapiens) (Q92731 whole entry, looked up): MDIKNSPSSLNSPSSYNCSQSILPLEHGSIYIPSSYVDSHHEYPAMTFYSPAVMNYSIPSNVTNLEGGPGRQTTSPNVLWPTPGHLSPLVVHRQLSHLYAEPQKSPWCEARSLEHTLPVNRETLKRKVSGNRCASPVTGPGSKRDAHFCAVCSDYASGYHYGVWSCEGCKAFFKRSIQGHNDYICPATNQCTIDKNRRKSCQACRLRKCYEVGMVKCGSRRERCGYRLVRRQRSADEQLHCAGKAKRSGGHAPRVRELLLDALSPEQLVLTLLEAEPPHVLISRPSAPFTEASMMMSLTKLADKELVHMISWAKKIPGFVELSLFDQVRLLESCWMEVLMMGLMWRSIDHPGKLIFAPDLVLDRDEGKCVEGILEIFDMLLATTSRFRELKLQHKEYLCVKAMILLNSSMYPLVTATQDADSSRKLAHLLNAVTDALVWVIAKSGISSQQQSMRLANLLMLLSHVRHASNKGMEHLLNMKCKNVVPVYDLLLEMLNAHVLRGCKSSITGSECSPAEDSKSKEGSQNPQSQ

Assay [10] concerns the target Androgen receptor (Homo sapiens) (UniProt P10275). Briefly: qHTS assay to identify small molecule agonists of the androgen receptor (AR) signaling pathway in the presence of an antagonist (AID 1259381). Further: nearly all actives have a fitted effect of over 15% in size. An outline of the steps:
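Reporter-gene luminescence from MDA-kb2 cells exposed 16hr at 37C (0% CO2) to 15-point compound titrations with 3.0uM final nilutamide as AR antagonist.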

A number with no mark means an inactive call. Results filed as inconclusive are left out. The source made the active and inactive calls. Unless noted, the call rests on the fitted dose curve.
On the % scale 0 is the no-effect control and ±100 the full control effect.

Sequence of Androgen receptor (Homo sapiens) (P10275 whole entry, looked up): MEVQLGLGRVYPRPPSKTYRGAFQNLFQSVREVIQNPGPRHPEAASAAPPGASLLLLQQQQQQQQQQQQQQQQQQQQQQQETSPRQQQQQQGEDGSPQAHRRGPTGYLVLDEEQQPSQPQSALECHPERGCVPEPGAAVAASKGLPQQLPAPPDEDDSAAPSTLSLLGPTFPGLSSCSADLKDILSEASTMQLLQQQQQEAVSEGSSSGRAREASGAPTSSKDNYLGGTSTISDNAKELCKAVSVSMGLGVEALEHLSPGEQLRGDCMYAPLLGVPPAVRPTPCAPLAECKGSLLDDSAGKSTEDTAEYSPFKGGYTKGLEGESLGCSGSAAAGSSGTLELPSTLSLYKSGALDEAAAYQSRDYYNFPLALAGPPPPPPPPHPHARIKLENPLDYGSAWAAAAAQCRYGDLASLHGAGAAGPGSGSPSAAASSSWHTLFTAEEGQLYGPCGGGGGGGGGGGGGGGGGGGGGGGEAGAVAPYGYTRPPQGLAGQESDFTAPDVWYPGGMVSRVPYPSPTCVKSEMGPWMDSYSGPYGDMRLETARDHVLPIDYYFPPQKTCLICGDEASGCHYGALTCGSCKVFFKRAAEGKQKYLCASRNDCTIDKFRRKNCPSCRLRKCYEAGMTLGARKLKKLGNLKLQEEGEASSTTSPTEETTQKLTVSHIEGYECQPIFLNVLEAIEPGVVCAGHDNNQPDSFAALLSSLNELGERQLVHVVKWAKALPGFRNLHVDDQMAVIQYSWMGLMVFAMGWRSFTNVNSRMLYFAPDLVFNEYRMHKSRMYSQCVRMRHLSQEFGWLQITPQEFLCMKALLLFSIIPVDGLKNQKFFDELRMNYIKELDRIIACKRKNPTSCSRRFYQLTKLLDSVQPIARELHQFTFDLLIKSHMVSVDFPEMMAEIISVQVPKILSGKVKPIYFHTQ

Consider `O=c1[nH]c2ccc(S(=O)CCN3CCC(Cc4ccc(F)cc4)CC3)cc2o1` (stereo not drawn), for which the Potency result in [1], in assay [2], in [3], in assay [4], in assay [5] and in assay [6] was “inactive” throughout. For the same molecule, the outcome in assay [7] was inactive.

`CC1(C)C(=O)N(Br)C(=O)N1Cl`: the Potency result in assay [1], in [2], in assay [3], in assay [8] and in [5] was “inactive” in each case. Besides, the outcome in assay [7] was inactive.

With `CCCOC(=O)c1ccc(N)cc1`, the Potency result in assay [1], in assay [2], in assay [9], in [8], in [4] and in assay [10] was “inactive” in each case. The Potency result in assay [5] and in assay [6] was “inactive” each time.

On to `C=CC(C)=CCC=C(C)C`, for which the Potency entry in assay [1], in assay [2], in assay [9], in assay [8], in assay [4] and in assay [5] was “inactive” throughout.

With `NC(=O)N(O)[C@@H]1COc2cc(OCc3ccccc3)ccc21`, the Potency entry in assay [1], in assay [2], in assay [3], in assay [8], in [4] and in [5] was “inactive” throughout. Besides, the Potency entry in assay [6] was “inactive”. In addition, the molecule was classed as inactive in assay [7].

For `CCOC(=O)c1ccccc1C`, the Potency entry in [1], in assay [2], in assay [3], in [8], in [5] and in [6] was “inactive” throughout. In addition, the molecule was called inactive in assay [7].

For the molecule `CCN(CC)CCNC(=O)c1ccc(NC(C)=O)cc1`, the Potency entry in assay [1], in assay [2], in assay [9], in [8], in assay [4] and in assay [10] was “inactive” each time. The Potency result in assay [5] and in assay [6] was “inactive” throughout.

As to `CN1CCN(c2c(F)cc3c(=O)c(C(=O)O)cn4c3c2OCN4C)CC1`, the activity change in assay [1] was -1.02% [at 18.9 µM, active compounds read high]. Besides, the activity change, negative = inhibition in assay [2] was 2.85% [at 19 µM]. Moreover, in [9], the activity, negative = inhibition was 2.63% [at 19 µM]. Also, the activity change, negative = cytotoxicity in assay [8] is 0.471% [at 19 µM]; in assay [5] it was -1.98% [at 19 µM]. In assay [6], the activation is -0.999% [at 19 µM]. In addition, in [7], the cAMP activity change is 0.366% [at 18.9 µM].

In the case of `CN(C(=O)C(Cl)Cl)c1ccc(OC(=O)c2ccco2)cc1`, the Potency result in [1], in assay [2], in assay [8], in assay [4], in [10] and in assay [5] was “inactive” in each case. Moreover, the molecule was called inactive in assay [7].

For the molecule `CO[C@H]1C=CO[C@@]2(C)Oc3c(C)c(O)c4c(O)c(c5c(c4c3C2=O)=NC2(CCN(CC(C)C)CC2)N=5)NC(=O)/C(C)=C\C=C/[C@H](C)[C@H](O)[C@@H](C)[C@@H](O)[C@@H](C)[C@H](OC(C)=O)[C@@H]1C`, the Potency entry in assay [1], in assay [4], in [10], in assay [5] and in [6] was “inactive” throughout. Besides, the Potency in assay [2] was 23.8 µM (active); in assay [8], 47.5 µM (active).

As to `O=C(O)Cc1ccc(-c2ccccc2)cc1`, the Potency result in assay [1], in assay [2], in [8], in [4], in assay [10] and in assay [5] was “inactive” in each case. The Potency entry in assay [6] was “inactive”. Moreover, the result in assay [7] was inactive.

Regarding `COc1ccc([C@@H]2Sc3ccccc3NC(=O)[C@@H]2O)cc1`, the Potency result in assay [1], in assay [2], in [8], in assay [4], in [10] and in [5] was “inactive” throughout. Moreover, in assay [6], the Potency result is “inactive”.

As for `C[N+](C)(C)CCOC(N)=O`, the Potency result in assay [1], in assay [2], in assay [8], in [4], in assay [10] and in assay [5] was “inactive” in each case. For the same molecule, in assay [7], the molecule was called inactive.

As for `CC[C@H](NC(=O)c1cc(F)ccc1NS(=O)(=O)c1cccc2cccnc12)c1ccccc1`, the Potency entry in assay [1], in assay [2], in assay [3], in assay [8] and in [6] was “inactive” throughout. For the same molecule, the Potency in assay [4] is 18.3 µM (active).

On to `C=CCCCCCCCCCCCCCCCC`, for which the activity change in assay [1] was 0.635% [at 8.39 µM, active compounds read high]. Moreover, in assay [2], the activity change, negative = inhibition is 12.7% [at 8.39 µM]. For the same molecule, the activity, negative = inhibition in assay [9] is 3.67% [at 8.39 µM]. Moreover, the activity change, negative = cytotoxicity in assay [8] is 0.762% [at 8.39 µM]; in assay [4], 5.49% [at 8.39 µM]; in assay [5], -0.694% [at 8.39 µM]. In addition, in assay [6], the activation was -0.131% [at 8.39 µM].

As to `CC(=O)Nc1ccc(N)cc1`, the Potency result in [1], in assay [2], in assay [9], in assay [8], in assay [10] and in assay [5] was “inactive” in each case. For the same molecule, the Potency entry in [6] was “inactive”.

As to `ON(Cc1ccccc1)Cc1ccccc1`, the Potency entry in assay [1], in assay [2], in assay [8], in [4], in assay [10] and in assay [5] was “inactive” throughout. In [6], the Potency entry was “inactive”. In addition, in assay [7], the outcome was inactive.

As for `CCOC(=O)C(C)Oc1ccc(Oc2nc3ccc(Cl)cc3o2)cc1` (stereo not drawn), the Potency entry in [1], in [2], in assay [8], in assay [4], in assay [10] and in assay [5] was “inactive” in each case.

Regarding `C1COCO1`, the Potency result in [1], in [2], in assay [3], in assay [8], in [4] and in assay [5] was “inactive” in each case. For the same molecule, the Potency result in assay [6] is “inactive”. Besides, the outcome in [7] was inactive.

With `COC(=O)c1cc(Cl)ccc1NS(=O)(=O)C(F)(F)F`, the Potency result in assay [1], in assay [2], in [3], in assay [8], in assay [10] and in [5] was “inactive” in each case.

In the case of `Nc1c(I)cc(I)c(C(=O)N(CCC(=O)O)c2ccccc2)c1I`, the Potency result in assay [1], in [2], in assay [8], in [4], in assay [10] and in assay [5] was “inactive” in each case.

For `CC(=O)[C@H]1CC[C@H]2[C@@H]3C=CC4=CC(=O)CC[C@@]4(C)[C@@H]3CC[C@]12C`, the Potency entry in assay [1], in assay [3], in [8], in assay [4], in assay [5] and in assay [6] was “inactive” in each case. The Potency in assay [2] is 11.9 µM (active). Further, the result in assay [7] was inactive.

As to `O=C(Nc1ccccc1)Nc1ccccc1`, the Potency result in assay [1], in assay [2], in assay [3], in assay [8], in [5] and in [6] was “inactive” each time.

For `CN(C)C(=O)Nc1ccc(Oc2ccc(Cl)cc2)cc1`, the Potency result in assay [1], in assay [2], in assay [3] and in assay [5] was “inactive” in each case. Moreover, the Potency in assay [8] was 54.5 µM (active). In addition, in assay [7], the call was inactive.

On to `Cc1ccc(Nc2nccc(N(C)c3ccc4c(C)n(C)nc4c3)n2)cc1S(N)(=O)=O`, for which the Potency result in assay [1], in assay [3], in assay [8], in assay [10], in assay [5] and in assay [6] was “inactive” each time. In addition, the Potency in assay [2] is 1.88 µM (active).

Take `CCCCCCCC/C=C\CCCCCCCC(=O)OC`: the Potency entry in [1], in assay [2], in assay [9], in assay [8], in [4] and in [5] was “inactive” throughout. In addition, the molecule was classed as inactive in [7].

For the molecule `CNC(=O)N(c1ccccc1)c1ccccc1`, the Potency entry in [1], in assay [8], in assay [4], in assay [10], in [5] and in assay [6] was “inactive” in each case. For the same molecule, in assay [2], the Potency was 6.89 µM (active).

In the case of `Cc1ccc(/C=N/n2c(-c3ccccc3)csc2=S)cc1`, the Potency result in [1], in assay [2], in [8] and in assay [5] was “inactive” each time. Also, the Potency in assay [9] was 7.5 µM (active).
